# BAZ2B block: blocks human BAZ2B; Q9UIF8; AlphaScreen BAZ2B-H3K14Ac peptide displacement; Potency, µM (doses to about 114 µM), for inactives: at the highest dose activity change, negative = inhibition, most hits filed as inhibitors; 360,000 tested, 4.4% active; AID 504333; note: % is set by controls: 0 for no effect and ±100 for the full control effect; nearly all actives have a fitted effect of over 60% in size
# Target sequence (Q9UIF8 whole entry, looked up): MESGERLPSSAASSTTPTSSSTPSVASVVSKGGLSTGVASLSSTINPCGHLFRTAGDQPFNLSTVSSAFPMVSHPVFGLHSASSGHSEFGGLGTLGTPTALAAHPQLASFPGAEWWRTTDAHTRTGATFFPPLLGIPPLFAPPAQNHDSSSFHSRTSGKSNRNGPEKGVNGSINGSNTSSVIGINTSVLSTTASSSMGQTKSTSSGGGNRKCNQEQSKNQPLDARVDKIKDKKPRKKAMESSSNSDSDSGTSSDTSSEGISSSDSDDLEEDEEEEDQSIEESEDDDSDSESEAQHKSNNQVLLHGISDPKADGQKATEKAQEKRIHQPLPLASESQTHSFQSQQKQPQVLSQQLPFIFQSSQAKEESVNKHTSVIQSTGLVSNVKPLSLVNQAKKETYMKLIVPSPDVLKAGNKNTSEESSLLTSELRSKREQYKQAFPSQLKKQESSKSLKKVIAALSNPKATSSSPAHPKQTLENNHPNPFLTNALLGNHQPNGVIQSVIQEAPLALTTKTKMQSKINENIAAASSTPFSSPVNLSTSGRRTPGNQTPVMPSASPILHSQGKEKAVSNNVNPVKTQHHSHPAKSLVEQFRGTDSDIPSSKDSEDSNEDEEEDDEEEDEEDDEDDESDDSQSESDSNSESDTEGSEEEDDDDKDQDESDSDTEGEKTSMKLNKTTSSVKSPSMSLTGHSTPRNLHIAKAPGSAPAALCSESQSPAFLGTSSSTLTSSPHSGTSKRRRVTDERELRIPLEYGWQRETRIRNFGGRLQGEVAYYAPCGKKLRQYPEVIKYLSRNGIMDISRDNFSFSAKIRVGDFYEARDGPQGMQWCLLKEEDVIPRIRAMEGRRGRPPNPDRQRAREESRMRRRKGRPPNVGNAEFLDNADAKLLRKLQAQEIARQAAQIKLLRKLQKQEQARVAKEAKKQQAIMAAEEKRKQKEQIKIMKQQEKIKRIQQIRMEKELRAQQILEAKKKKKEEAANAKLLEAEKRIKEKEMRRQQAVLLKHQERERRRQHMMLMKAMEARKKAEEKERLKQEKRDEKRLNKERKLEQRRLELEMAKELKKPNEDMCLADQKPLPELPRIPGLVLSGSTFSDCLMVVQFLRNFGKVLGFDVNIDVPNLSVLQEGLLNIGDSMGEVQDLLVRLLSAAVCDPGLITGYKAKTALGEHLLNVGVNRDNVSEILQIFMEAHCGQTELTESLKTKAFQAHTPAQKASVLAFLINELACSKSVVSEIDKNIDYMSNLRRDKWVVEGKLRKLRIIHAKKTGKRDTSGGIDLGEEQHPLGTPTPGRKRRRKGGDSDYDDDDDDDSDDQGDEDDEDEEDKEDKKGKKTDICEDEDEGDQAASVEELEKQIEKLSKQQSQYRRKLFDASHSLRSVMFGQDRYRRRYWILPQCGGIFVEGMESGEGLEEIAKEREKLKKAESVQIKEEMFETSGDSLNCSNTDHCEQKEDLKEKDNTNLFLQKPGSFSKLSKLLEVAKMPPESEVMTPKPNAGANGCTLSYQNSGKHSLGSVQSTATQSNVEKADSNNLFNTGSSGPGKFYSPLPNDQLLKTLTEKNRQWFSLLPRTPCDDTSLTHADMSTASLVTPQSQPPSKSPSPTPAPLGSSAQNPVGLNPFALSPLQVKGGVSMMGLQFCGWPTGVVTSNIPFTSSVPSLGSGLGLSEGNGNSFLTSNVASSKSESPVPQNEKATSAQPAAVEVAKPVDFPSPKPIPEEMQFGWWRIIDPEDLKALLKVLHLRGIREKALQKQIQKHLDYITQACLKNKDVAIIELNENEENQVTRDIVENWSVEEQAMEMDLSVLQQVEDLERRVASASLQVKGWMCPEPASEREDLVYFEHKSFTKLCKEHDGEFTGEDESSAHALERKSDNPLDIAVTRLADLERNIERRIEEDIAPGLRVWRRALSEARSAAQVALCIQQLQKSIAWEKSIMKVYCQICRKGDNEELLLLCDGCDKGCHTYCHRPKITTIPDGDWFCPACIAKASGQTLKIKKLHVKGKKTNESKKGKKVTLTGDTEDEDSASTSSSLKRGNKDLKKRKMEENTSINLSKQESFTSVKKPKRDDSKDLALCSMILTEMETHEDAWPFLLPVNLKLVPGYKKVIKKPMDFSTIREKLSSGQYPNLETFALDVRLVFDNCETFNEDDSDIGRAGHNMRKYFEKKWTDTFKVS
#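 Compounds, titrated to a top concentration of 110 uM, were incubated 30 min at room temperature with preformed BAZ2B/acetyl-K14 H3 peptide complex (50 nM each). Proximity signal was measured by AlphaScreen after 20 min with beads.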
# G9a block: blocks human histone lysine methyltransferase G9a. Q96KQ7. G9a H3K9 monomethylation, AlphaScreen, 2 h. Potency, µM (doses to about 102 µM), without a hit: at the highest dose activity, negative = inhibition, usual class: inhibitors. 350,000 tested, 8.8% active. AID 504332; note: % is set by controls: 0 for no effect and ±100 for the full control effect; nearly all actives have a fitted effect of over 75% in size
#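 Signal arises when biotinylated H3K9 peptide, once monomethylated, bridges streptavidin donor and antibody-captured acceptor beads. Enzyme at 20 nM was preincubated 15 min with test compounds; peptide 500 nM and SAM 20 uM then reacted for 2 h.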
# JMJD2A Tudor: JMJD2A Tudor domain (human) inhibition. 390,000 tested, 4.4% active. Potency, µM (top dose mostly 114 µM), without a hit: at the highest dose activity change, negative = inhibition, hits mostly inhibitors. O75164. AlphaScreen JMJD2A-Tudor / H3K4me3 peptide binding; note: % is set by controls: 0 for no effect and ±100 for the full control effect; nearly all actives have a fitted effect of over 50% in size
# L3MBTL1 inh: L3MBTL1 (human) inhibition | Q9Y468 | AlphaScreen L3MBTL1–H3K9me1 peptide binding | Potency, µM (doses to about 57.1 µM), inactives show at the highest dose activity, negative = inhibition, most hits filed as inhibitors | 230,000 tested, 0.66% active | AID 485360; note: % is set by controls: 0 for no effect and ±100 for the full control effect; nearly all actives have a fitted effect of over 60% in size
#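 AlphaScreen assay: L3MBTL1 (50 nM final) was preincubated 30 min at room temperature with biotinylated H3(1-15)K9me1 peptide (75 nM final), then 30 min with library compounds; streptavidin donor and nickel chelate acceptor beads (10 ug/mL final) added, 30 min dark.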
# HP1b binding inh: inhibitors of HP1-beta chromodomain binding to methylated histone tails; P83916; 390,000 tested, 0.56% active; Potency, µM (highest dose often 114 µM), inactives show top-dose activity change, negative = inhibition, usual class: inhibitors; AlphaScreen HP1-beta / biotin-H3K9me3 peptide binding; note: nearly all actives have a fitted effect of over 70% in size
#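 AlphaScreen: HP1-beta (50 nM) preformed 30 min with biotin-H3(1-18)K9me3 peptide (50 nM) in PBS pH 7.4, 0.01% Tween-20. Compound added for 30 min at RT, then streptavidin donor/nickel chelate acceptor beads (10 ug/mL) for 30 min.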
# Sfp PPTase inh: inhibitors of Bacillus subtilis Sfp phosphopantetheinyl transferase | Q9F4F7 | Biochemical Sfp PPTase activity, qHTS | Potency, µM, for inactives: largest response in the series, negative = inhibition, hits mostly inhibitors | 310,000 tested, 3.5% active;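 note: the enzyme is Sfp with the accession as filed and its product quenches rhodamine fluorescence; 0% = enzyme reaction without inhibitor and -100% = no enzyme wells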
#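 Fluorescence-quenching assay with 15 nM Sfp, 5 uM rhodamine-CoA and 12.5 uM BHQ-2-labelled ybbR peptide in pH 7.6 Hepes/MgCl2 buffer. Enzyme was pre-incubated with compound for 15 min at room temperature. Rate was taken from the 30-min fluorescence change (525/598 nm).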
# An asterisk follows results filed as active; u = inconclusive; x = no result given; ! = not active in a repeat; [ ] = remark or other dose. A selection: hits, their analogues and other compounds. The true share with any hit is near 12%. Calls come from the whole dose curve; as a rule, active = well fitted curve in the direction sought with a large enough effect; inconclusive = small, poorly fitted or top-dose-only effect, or another doubt; inactive = no such curve, though single readings can be large; an effect the other way counts as inactive or inconclusive. Potency is the fitted concentration of half-maximal effect.
SMILES,BAZ2B block,G9a block,JMJD2A Tudor,L3MBTL1 inh,HP1b binding inh,Sfp PPTase inh
CC(C)N1C(=O)/C(=C\c2nc3ccccc3c(=O)n2-c2ccccc2)c2ccccc21,10µM*,u,35µM*,-29%,u,-4%
O=C(CC1SC(=O)N(c2ccccc2)C1=O)Nc1ccc(Cl)cc1 (stereo not drawn),-36%,45µM*,-23%,-2%,10%,-19%
Cc1ccc(CS(=O)Cc2ccc(C(=O)NCc3ccccc3Cl)o2)cc1 (stereo not drawn),-4%,79µM*!,-10%,x,30%,1%
COCCCNC(=O)/C=C1\Sc2ccccc2N(Cc2ccccc2F)C1=O,-36%,-7%[59 µM],-8%[11.4 µM],x,66%,9%
CCOc1ccc(/C=C2\SC(=S)N(CCC(=O)N(CCO)c3ccccc3)C2=O)cc1,u,16µM*,u,-25%,-25%,u
O=C1Nc2ccccc2S/C1=C/NCc1ccccc1Cl,u,32µM*,50µM*,9%,-24%,56µM*
N#CCCn1c(=O)c(-c2ccc(F)cc2)nc2cnc(Oc3ccccc3)nc21,x,5%[12.7 µM],x,x,x,4%
O=C(O)CNS(=O)(=O)c1ccc2c(c1)C(=O)c1cc(S(=O)(=O)NCC(=O)O)ccc1-2,-2%,45µM*,-14%,0%,19%,-10%
Nn1cnnc1N/N=C/c1ccccc1C(F)(F)F,-22%,u,-18%,x,41%,u
O=C(C1=C(O)C(=O)N(Cc2ccco2)C1c1cccc([N+](=O)[O-])c1)c1ccco1 (stereo not drawn),5%,x,50µM*,x,-13%,u
CC(c1ccccc1)C1C(C#N)=C(N)OC2=C1C(=O)CC(C)(C)C2 (stereo not drawn),0%,-2%,-21%,-2%,33%,12%
COc1ccc(O)c(-c2nc3ccccc3c(=O)n2Cc2ccccc2)c1,x,x,79µM*,x,x,x
O=c1c(-c2ccccc2)nc2cnc(N3CCOCC3)nc2n1-c1ccccc1,x,2%[12.7 µM],x,x,x,-5%
COc1ccc(S(=O)(=O)N2CCc3ccccc32)cc1C(=O)NC1(C)CCS(=O)(=O)C1 (stereo not drawn),-12%,-3%[12.7 µM],-13%,-6%,42%,x
Cc1nnc(SCC(=O)c2cc(C)n(-c3ccc4c(c3)OCO4)c2C)s1,45µM*,u,u,-26%,-22%,-15%
Cc1ccc(C)c(S(=O)(=O)N2CCCOC2CNC(=O)C(=O)NCc2ccc3c(c2)OCO3)c1 (stereo not drawn),-14%,x,-15%,x,9%,4%
c1ccc2sc(SSc3nc4ccccc4s3)nc2c1,x,u,x,x,x,56µM*
Cc1ccc2c(c1)S/C(=C\c1cccc[n+]1C)N2CCO,-16%,u,u,x,11%,u
CCC1(C)CN=C(c2ccccc2)NC1 (stereo not drawn),x,x,35µM*,x,10%,x
COc1ccc(CCNC(=O)CCS(=O)(=O)c2cc3c(cc2Cl)NC(=O)CO3)cc1OC,-3%,u,-8%,x,46%,x
CCCCC(=O)Nc1ncc([N+](=O)[O-])s1,-38%,u,-15%,-2%[11.4 µM],3%,13%
Cc1ccc(CNCC(=O)Nc2cccc(S(=O)(=O)NC3=NCCCCC3)c2)cc1,u,40µM*,7.9µM*,5%,u,-13%
COc1c(N2CCN(C(=S)NC3CC4CCC3C4)C(C)C2)c(F)cc2c(=O)c(C(=O)O)cn(C3CC3)c12 (stereo not drawn),u,5%,-15%,6%,47%,6%
Cc1occc1-c1n[nH]c(=S)n1C,-13%,35µM*,-7%[11.4 µM],15%,u,5%
Cc1cc(C(F)F)n2nc(C(=O)Nc3sc4c(c3C#N)CCC4)nc2n1,u,50µM*,-22%,-4%,u,u
SMILES,BAZ2B block,G9a block,JMJD2A Tudor,L3MBTL1 inh,HP1b binding inh,Sfp PPTase inh
CCN(CC(=O)Nc1ccc(NC(C)=O)cc1)C(=O)c1cccnc1Sc1ccc(C)c(C)c1,4%,50µM*,-20%,-4%,-3%,x
Cn1cccc1/C=C1\SC(=S)N(NC(=O)c2ccccc2)C1=O,40µM*,u,u,-12%,u,-22%
C=CCC(CC=C)(CNC(=O)C(=O)Nc1ccc(Br)cc1)c1ccc(OC)c(OC)c1,3%,9%[59 µM],-16%,x,8%,x
Cc1cc2ccccn2c1C(=O)c1ccc(C#N)cc1,u,u,-15%,x,-4%,9%
COc1ccc(-c2cc(C(=O)Nc3c(C(=O)c4ccc(C)c(F)c4)oc4ccccc34)no2)cc1,4%,1%[59 µM],5%,x,41%,x
Cc1c(C(=O)O)sc2nc(CSc3ncc(C(F)(F)F)cc3Cl)[nH]c(=O)c12,50µM*,8%[59 µM],50µM*,u,u,-8%
CC(=O)c1cccc(NC(=O)CCn2nc(C)c(S(=O)(=O)N(C)C)c2C)c1,-6%,6%[12.7 µM],9%,x,26%,x
O=C(NC(=S)Nc1cccc(Cl)c1N1CCCCC1)c1ccco1,u,-44%,-32%,-13%,-13%,16%
CCOC(=O)N1CCN(c2c(NCCN(C)Cc3ccccc3)c(=O)c2=O)CC1,-3%,56µM*,-7%,-1%,37%,7%
COc1ccc(NC(=O)c2ccc(Cn3cc(Cl)cn3)cc2)cc1,5%,x,-6%,38%,41%,-16%
COc1ccc2oc(=O)c(/C(C)=N/Nc3nc(-c4cc(C)ccc4C)cs3)cc2c1,11%,u,-12%,7%,39%,-13%
COC(=O)C1CN(C(=O)C(C)Oc2ccc(C(C)C)cc2)c2ccccc2O1 (stereo not drawn),15%,52%,12%,x,48%,8%
CC(C)[C@H](NC(N)=O)C(=O)Nc1cccc(S(=O)(=O)N2CCOCC2)c1,-8%,35µM*,-4%,5%,5%,-22%
Cc1ccc(/C=c2/sc3nnc(-c4ccccc4Cl)n3c2=O)o1,40µM*,11µM*,22µM*,u,-35%,13µM*
COc1cc(/C=N/n2c(C)nc3ccccc3c2=O)cc(OC)c1O,-27%,13µM*,-22%,x,44%,-3%
CCCCCCCCCCCCCCCCOC[C@H](COP(=O)([O-])OCC[N+](C)(C)C)OC(=O)NC,x,-18%[59 µM],x,x,x,-5%
CCCn1c(=O)c(Br)cn(-c2ccccc2C)c1=O,-19%,-4%[59 µM],19%,9%,45%,5%
CCN1CCN(c2ccc(S(=O)(=O)N3CCCCC3)cc2NC(=O)Cc2ccc(OC)cc2)CC1,-10%,-6%[12.7 µM],-22%,x,6%,6%
COc1ccc(-c2nc(SC)n(C)c(=O)c2C#N)cc1OC,-11%,-16%[2.33 µM],-14%,x,7%,-9%
CC1(C)OC(=O)C2(Cc3ccccc3N3CCCC32)C(=O)O1 (stereo not drawn),x,x,u,x,-4%,x
CCN(CC)c1ccc(NC(=O)C2CCN(S(=O)(=O)c3cnc[nH]3)CC2)c(C)c1,x,11µM*,u,x,11%,x
O=C(CC12CC3CC(CC(C3)C1)C2)NC(=S)N1CCCCC1,-5%,11µM*,-18%,-2%,u,-26%
C=CCOc1ccccc1/C=c1\sc2nc(-c3oc4ccccc4c3C)nn2c1=O,x,x,-3%,x,30%,x

# Screening results: PubChem, National Center for Advancing Translational Sciences (NCATS)
